The list is not random: actives were taken first. Their share in the collection is about 2.8%.
rCAG binder = molecules binding r(CAG) RNA repeats; actives 1.3% (n = 370,000); r(CAG) RNA repeat, TO-PRO-1 dye displacement fluorescence; inhibition, % at 3 µM; AID 651821;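 active = inhibition above the plate cutoff, the mean of all test compounds on that plate plus 3 SD, cut at about 35% in these data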;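 also: higher means more dye released from RNA so lower well fluorescence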
bovine MsrA act = activates bovine MsrA enzyme; purified bovine MsrA, absorbance read-out; activation, % at 10.6 µM; actives 0.3% (n = 360,000); AID 602163; in the data active = activation above about 7.5%
MsrA inh = inhibits bovine methionine sulfoxide reductase A | actives 0.75% (n = 360,000) | inhibition, % at 15.5 µM | purified bovine MsrA, absorbance read-out | AID 651718; in the data active = inhibition above about 4.5%
sPLA2-III inh = Inhibits HGIII-sPLA2 liposome hydrolysis, primary screen; Q9NZ20; QFRET BODIPY PC-A2 liposome hydrolysis, fluorescence; inhibition, % at 12.2 µM; actives 0.56% (n = 370,000);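 active = inhibition above mean plus 3 SD of compounds lying within the high and low control bounds, cut at about 19% in these data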
Target sequence (Q9NZ20 whole entry, looked up): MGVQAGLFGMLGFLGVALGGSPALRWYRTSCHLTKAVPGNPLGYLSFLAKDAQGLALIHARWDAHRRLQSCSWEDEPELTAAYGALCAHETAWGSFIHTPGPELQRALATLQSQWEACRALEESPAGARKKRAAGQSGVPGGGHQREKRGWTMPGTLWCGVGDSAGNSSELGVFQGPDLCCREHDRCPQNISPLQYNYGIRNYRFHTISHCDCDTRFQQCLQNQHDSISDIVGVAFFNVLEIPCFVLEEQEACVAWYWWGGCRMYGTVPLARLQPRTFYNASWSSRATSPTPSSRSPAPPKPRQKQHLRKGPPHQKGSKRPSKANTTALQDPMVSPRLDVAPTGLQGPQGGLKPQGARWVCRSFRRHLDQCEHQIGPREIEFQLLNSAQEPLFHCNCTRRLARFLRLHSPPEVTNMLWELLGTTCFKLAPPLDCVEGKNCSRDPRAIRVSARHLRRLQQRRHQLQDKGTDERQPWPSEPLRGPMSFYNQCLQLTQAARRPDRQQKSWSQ
rCAG bind conf = r(CAG) RNA repeat binding, confirmation | actives 70% (n = 4,300) | AID 652065 | shares compounds with rCAG binder | inhibition, % at 3 µM | TO-PRO-1 dye displacement fluorescence;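 active = inhibition above a per-plate cutoff, the mean inhibition of sample wells plus 3 SD, cut at about 35% in these data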;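 also: loss of TO-PRO-1 fluorescence as compound displaces dye from 1x1 AA loop RNA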
DNA CAG counter = counter-screen for rCAG RNA binders: DNA CAG dye complex inhibitors; shares compounds with rCAG binder; d(CAG) DNA oligo TO-PRO-1 dye displacement, fluorescence; inhibition, % at 3 µM; actives 94% (n = 4,300);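 active = inhibition above its plate's cutoff, the mean test-well inhibition plus 3 SD, cut at about 4.8% in these data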;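 also: hits displace the dye from DNA and so lower well fluorescence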
Numbers stand for hits.

How did COc1ccccc1C(=O)Nc1ccc(NC(=O)c2ccco2)cn1 do in these assays?
rCAG binder: inactive; bovine MsrA act: inactive; MsrA inh: inactive; sPLA2-III inh: inactive

How did COc1ccc(/C=C2/C(=O)N(c3nc4ccccc4s3)N=C2CSc2ccc(Cl)cc2)cc1 do in these assays?
rCAG binder: 71.0; bovine MsrA act: inactive; MsrA inh: inactive; sPLA2-III inh: inactive; rCAG bind conf: 71.8; DNA CAG counter: 51.5

How did O=C(CSc1n[nH]c(-c2ccc(S(=O)(=O)N3CCCCC3)cc2)n1)Nc1nccs1 do in these assays?
rCAG binder: 39; bovine MsrA act: inactive; MsrA inh: inactive; sPLA2-III inh: inactive; rCAG bind conf: 36; DNA CAG counter: 9.0

How did O=C(Nc1ccccc1)Nc1nnc(Cc2ccc(F)cc2)s1 do in these assays?
rCAG binder: 35.8; bovine MsrA act: inactive; MsrA inh: inactive; sPLA2-III inh: inactive; rCAG bind conf: inactive; DNA CAG counter: 12.3

How did COc1ccc(Cc2nnc(SCC(=O)Nc3cc(Cl)ccc3C)[nH]c2=O)cc1 do in these assays?
rCAG binder: 45.3; bovine MsrA act: inactive; MsrA inh: inactive; sPLA2-III inh: inactive; rCAG bind conf: 36.5; DNA CAG counter: 8.2

Results for O=C(O)C/C(=C\c1cccc(NC(=O)c2ccccc2Cl)c1)c1nc2ccccc2s1 ?
rCAG binder: 54; bovine MsrA act: inactive; MsrA inh: inactive; sPLA2-III inh: inactive; rCAG bind conf: 57; DNA CAG counter: 24

How did CC(C)(C)C(=O)Nc1ccnn1C1CCN(C(=O)c2ccc(Cl)cc2F)CC1 do in these assays?
rCAG binder: inactive; bovine MsrA act: inactive; MsrA inh: inactive; sPLA2-III inh: inactive

How did N#Cc1c(-c2ccccc2)nc(SCC(=O)Nc2ccccc2F)[nH]c1=O do in these assays?
rCAG binder: 44; bovine MsrA act: inactive; MsrA inh: inactive; sPLA2-III inh: inactive; rCAG bind conf: inactive; DNA CAG counter: 8.2

What do the screens show for `COc1ccc(Nc2nc3cc(C)ccc3cc2C#N)c(OC)c1`?
rCAG binder: inactive; bovine MsrA act: inactive; MsrA inh: inactive; sPLA2-III inh: inactive

How did CCc1cccc(OCC(=O)Nc2ccc(S(=O)(=O)Nc3onc(C)c3C)cc2)c1 do in these assays?
rCAG binder: 37.3; bovine MsrA act: inactive; MsrA inh: inactive; sPLA2-III inh: inactive; rCAG bind conf: inactive; DNA CAG counter: 7.1

How did Cc1cc2oc(C(=O)Nc3ccc(S(=O)(=O)Nc4ncccn4)cc3)c(C)c2cc1Cl do in these assays?
rCAG binder: inactive; bovine MsrA act: inactive; MsrA inh: inactive; sPLA2-III inh: inactive

Results for CC(=O)NC(c1cccc(F)c1)c1nc(-c2ccc(N(C)C)cc2)cs1 (stereo not drawn) ?
rCAG binder: inactive; bovine MsrA act: inactive; MsrA inh: inactive; sPLA2-III inh: inactive

How did C=CCn1c(SCC(=O)Nc2ccccc2C)nc(O)cc1=O do in these assays?
rCAG binder: inactive; bovine MsrA act: inactive; MsrA inh: inactive; sPLA2-III inh: inactive

How did Cc1cccc(-n2ccc(=O)c(C(=O)Nc3ccc(S(=O)(=O)Nc4nccs4)cc3)n2)c1 do in these assays?
rCAG binder: 65.0; bovine MsrA act: inactive; MsrA inh: inactive; sPLA2-III inh: inactive; rCAG bind conf: inactive; DNA CAG counter: 6.0

What do the screens show for `COc1ccc2[nH]c(O)c(N=NC(=O)c3ccc(NS(=O)(=O)c4cccs4)cc3)c2c1`?
rCAG binder: 36; bovine MsrA act: inactive; MsrA inh: inactive; sPLA2-III inh: inactive; rCAG bind conf: 57; DNA CAG counter: 25

How did O=C(Nc1c(C(=O)O)[nH]c2ccccc12)c1cccc(C(F)(F)F)c1 do in these assays?
rCAG binder: 38.8; bovine MsrA act: inactive; MsrA inh: inactive; sPLA2-III inh: inactive; rCAG bind conf: inactive; DNA CAG counter: inactive

How did Clc1ccc(-c2nc(Cc3ccccc3)no2)cc1 do in these assays?
rCAG binder: inactive; bovine MsrA act: inactive; MsrA inh: inactive; sPLA2-III inh: inactive

Results for COc1ccc(Cl)cc1NC(=O)NCC1CCN(Cc2cc(C)ccc2C)CC1 ?
rCAG binder: inactive; bovine MsrA act: inactive; MsrA inh: inactive; sPLA2-III inh: inactive

How did CC(=O)Nc1ccc(S(=O)(=O)Nc2nc3ccccc3nc2Nc2ccc(S(N)(=O)=O)cc2)cc1 do in these assays?
rCAG binder: 52.2; bovine MsrA act: inactive; MsrA inh: inactive; sPLA2-III inh: inactive; rCAG bind conf: 35.3; DNA CAG counter: 8.3

How did CCCc1c(-c2cccc(Cl)c2)ncn1CCc1ccccc1OC do in these assays?
rCAG binder: inactive; bovine MsrA act: inactive; MsrA inh: inactive; sPLA2-III inh: inactive

How did O=C(N/N=C1/CCSC1)c1cc(Br)ccc1O do in these assays?
rCAG binder: 41.0; bovine MsrA act: inactive; MsrA inh: inactive; sPLA2-III inh: inactive; rCAG bind conf: inactive; DNA CAG counter: 7.3

Results for CCOc1ccc(C=Nn2c(-c3cccc(OC(C)C)c3)n[nH]c2=S)cc1 ?
rCAG binder: 44.3; sPLA2-III inh: inactive; rCAG bind conf: 46.2; DNA CAG counter: 11.4

What do the screens show for `CCC12CN(S(=O)(=O)c3ccc(C)cc3)CC(CC)(CN(S(=O)(=O)c3ccc(C)cc3)C1)C2=O`?
rCAG binder: inactive; bovine MsrA act: inactive; MsrA inh: inactive; sPLA2-III inh: inactive

What do the screens show for `COCCn1c(SCc2cc(C(C)=O)ccc2OC)nc2cc(Cl)ccc2c1=O`?
rCAG binder: 42; bovine MsrA act: inactive; MsrA inh: inactive; sPLA2-III inh: inactive; rCAG bind conf: inactive; DNA CAG counter: inactive

How did CN1CCc2c(sc3c2C(=O)NC(c2ccco2)N3)C1 (stereo not drawn) do in these assays?
rCAG binder: inactive; bovine MsrA act: inactive; MsrA inh: inactive; sPLA2-III inh: inactive

Results for CCOC(=O)C1=C(C)N=C(/N=C/N(C)C)SC1c1ccccc1 (stereo not drawn) ?
rCAG binder: inactive; bovine MsrA act: inactive; MsrA inh: inactive; sPLA2-III inh: inactive

Results for COc1cccc(C(=O)Nc2nnc(S(=O)(=O)Nc3cccc(C)c3)s2)c1 ?
rCAG binder: inactive; bovine MsrA act: inactive; MsrA inh: inactive; sPLA2-III inh: inactive

What do the screens show for `CC(C)CN1C(=O)c2ccccc2C1(O)Cc1ccccc1` (stereo not drawn)?
rCAG binder: inactive; bovine MsrA act: inactive; MsrA inh: inactive; sPLA2-III inh: inactive

Results for NS(=O)(=O)c1ccc2nc(NC(=O)Nc3ccc(F)cc3)sc2c1 ?
rCAG binder: 57; bovine MsrA act: inactive; MsrA inh: inactive; sPLA2-III inh: inactive; rCAG bind conf: inactive; DNA CAG counter: 24

What do the screens show for `CC(C)(C)[C@H]1CCC(=O)N([C@H](CN=[N+]=[N-])Cc2ccccc2)CC1`?
rCAG binder: inactive; bovine MsrA act: inactive; MsrA inh: inactive; sPLA2-III inh: inactive

Results for CCOc1ccc(S(=O)(=O)NCCC(=O)NCc2ccco2)cc1 ?
rCAG binder: inactive; bovine MsrA act: inactive; MsrA inh: inactive; sPLA2-III inh: inactive

Results for O=c1c(-c2ccccc2)nc2ccccc2n1C(c1ccccn1)c1nc2ccccc2[nH]1 (stereo not drawn) ?
rCAG binder: inactive; MsrA inh: inactive; sPLA2-III inh: inactive

Screens as filed in PubChem.
